Screening results from PubChem BioAssay.
A selection: hits, their analogues and other compounds. The true share with any hit is near 0.3%.
NPYLR7 ag: agonists of mosquito NPYLR7 receptor, primary screen, cell-based, Aedes aegypti, calcium fluorescence, mosquito biting behavior; Aedes aegypti neuropeptide Y-like receptor 7 (NPYLR7); activation, % at 10 µM; HEK293T NPYLR7/Galpha15, GCaMP6s calcium fluorescence; actives 0.15% (n = 270,000); in the data active = activation above about 40%;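 also: 0% = vehicle and 100% = reference agonist at the receptor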
mcGAS inh: cyclic GMP-AMP synthase inhibitors, mouse, primary biochemical chemiluminescence; recombinant cGAS, Kinase-Glo ATP depletion luminescence; AID 1259399, 2018; inhibition, % at 12.5 µM; actives 0.15% (n = 160,000);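 also: 0% = negative control wells and 100% = reference inhibitor with no enzyme activity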
hcGAS inh: Primary biochemical luminescence assay for human cyclic GMP-AMP synthase inhibitors; Q8N884; recombinant h-cGAS, ATP depletion, Kinase-Glo luminescence; inhibition, % at 12.5 µM; actives 0.081% (n = 290,000);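 also: 0% = vehicle reaction and 100% = reaction without DNA for no activity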
Target sequence (Q8N884 whole entry, looked up): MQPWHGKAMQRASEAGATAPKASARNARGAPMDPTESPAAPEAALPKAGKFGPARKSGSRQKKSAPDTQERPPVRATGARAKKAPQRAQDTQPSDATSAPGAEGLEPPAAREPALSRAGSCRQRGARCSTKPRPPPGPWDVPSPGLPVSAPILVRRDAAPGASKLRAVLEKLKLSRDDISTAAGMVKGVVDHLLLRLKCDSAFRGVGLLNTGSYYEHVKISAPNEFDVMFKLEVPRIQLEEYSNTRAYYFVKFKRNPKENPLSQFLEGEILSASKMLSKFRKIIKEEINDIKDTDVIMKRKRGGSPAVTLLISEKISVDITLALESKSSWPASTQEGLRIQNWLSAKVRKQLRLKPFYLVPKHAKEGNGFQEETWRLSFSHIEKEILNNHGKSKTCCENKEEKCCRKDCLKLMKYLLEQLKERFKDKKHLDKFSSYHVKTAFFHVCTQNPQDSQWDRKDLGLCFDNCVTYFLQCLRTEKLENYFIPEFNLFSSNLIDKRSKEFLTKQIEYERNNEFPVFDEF
Active calls of the source: *; nt = no result shown; + = active, no number; ! = a repeat was not active. Rule as the data show it, unless noted: active = inhibition above about 40%; inactive = the rest.

SMILES | NPYLR7 ag | mcGAS inh | hcGAS inh
COc1ccc(C=NNc2nn[nH]n2)cc1OC | 10.7 | nt | -2.9
Cc1c(C(C)NC(=O)CCN2CCCO2)cnn1-c1ccccn1 (centres undefined) | nt | nt | -4.6
Cc1nc(CN2CCN(C(=O)c3ccccc3C3CCNC3)CC2)no1 (centres undefined) | 4.9 | nt | -0.7
Cc1ccc2c(c1)C(=O)N(C(C)C(=O)N(Cc1ccc(F)cc1)C1CC1)C2=O (centres undefined) | -4.4 | nt | -12.9
Cc1cc(C(=O)CN2C(=O)NC(c3ccccc3)(c3ccccc3)C2=O)c(C)[nH]1 | 2.8 | -5.7 | -8.6
CC12CC3(C)C4(C)CC1(C)C1(C)C2(C)C3(C)C41C (centres undefined) | 1.0 | nt | 0.4
CC(C)(C)C1CCc2sc(C(=O)N3CCNC(=O)C3)cc2C1 (centres undefined) | 6.2 | 93.3* | -10.6
CCOC(=O)C1CCCN(c2nc3nonc3nc2N2CCSCC2)C1 (centres undefined) | 44.8*! | -3.5 | -9.2
Cc1ccc2c(c1)CCCN2CC(=O)N(CCC(N)=O)c1ccccc1 | 100.1* | 3.2 | 2.6
CC(=O)c1c(C)[nH]c(C(=O)Cn2cc(C(F)(F)F)cc(Cl)c2=O)c1C | -2.0 | -1.8 | 73.8*
O=C1C(=Cc2cccnc2)Sc2ccccc21 | 12.4 | 65.4* | -0.3
O=[N+]([O-])c1ccc(Nc2ccc(F)cc2)c([N+](=O)[O-])c1 | 2.1 | -4.8 | -11.4
O=c1oc2c(CN3CCN(CCO)CC3)c(O)ccc2cc1-c1ccccn1 | 9.5 | nt | -6.9
Cc1ccc(C(=O)NN2C(=O)C3C4C=CC(C5CC45)C3C2=O)cc1 (centres undefined) | 9.1 | -6.6 | -6.2
Cc1cc(C)cc(NC(=O)Cn2nc(C)c3cnn(-c4ccc(F)cc4)c3c2=O)c1 | 5.8 | nt | -4.4
N#Cc1c(C(F)(F)F)cc(=O)n2c1[nH]c1ccccc12 | -3.2 | nt | 46.0*
CC1(C)CC[C@]2(C)CC[C@]3(C)C(=CCC4[C@@]5(C)CC[C@H](O)C(C)(C)C5CC[C@]43C)C2C1 (some centres undefined) | nt | -3.4 | -5.2
COc1ccc(/C=N\NC(=O)Cc2nnc(NC(C)=O)s2)cc1 | 1.6 | -4.4 | -4.8
CC(C)N1C(=O)SC(=Cc2ccc(N3CCCCC3)o2)C1=O | 10.5 | -5.7 | -6.2
C=CCn1c(O)c(C=Nc2ccccc2)sc1=S | -3.1 | -6.0 | -2.8
COC(=O)CCCCC(=O)Nc1cccc(-c2cccc(-c3ccc(OC)cc3)n2)c1 | -1.5 | -3.3 | -4.8
CCOC(=O)c1cc(O)c(C(=O)OCC)s1 | 62.4*! | -4.0 | -2.9
Nc1nc2nc(C(F)(F)F)[nH]c2c(=O)[nH]1 | -4.4 | nt | 33.1
CC(N)C(=O)Nc1nnc(-c2ccccc2)s1 (centres undefined) | -7.5 | -4.7 | -6.2
CC(N)=C(C#N)C(=O)Cn1cc(C(F)(F)F)cc(Cl)c1=O | 14.2 | nt | -3.7
SMILES | NPYLR7 ag | mcGAS inh | hcGAS inh
CCCS(=O)(=O)N1CCN=C1SCc1ccccc1C | 44.4* | -9.5 | -13.2
Cc1cc(CO)c(OCCOCCOc2c(CO)cc(C)cc2CO)c(CO)c1 | -9.3 | nt | 61.6*
COc1cc(OC)c(OC)cc1CO | 3.8 | -9.2 | -5.4
O=C(O)c1c[nH]c2c(ccc3ccccc32)c1=O | 5.4 | 42.3* | 14.9
COc1cccc2c1C(=O)c1c(O)c3c(c(O)c1C2=O)C[C@@](O)(C(=O)CO)C[C@@H]3OC1C[C@H](N)[C@H](O)[C@H](C)O1 (some centres undefined) | nt | nt | 57.1*
CCOc1cc(/C=C2\C(=N)N3N=CSC3=NC2=O)cc(Br)c1OC(=O)c1ccccc1 | 73.6* | nt | 2.4
Cc1cccc(N(C)c2cc(N3CCCC3C(=O)N3CCC(O)(Cc4ccccc4)CC3)ncn2)c1 (centres undefined) | 0.9 | -1.2 | -1.6
CCN(C(=O)CSc1nncn1-c1ccccc1)c1ccc(F)cc1 | 11.9 | nt | -4.4
N#Cc1c(N)nc(SCC(=O)c2ccccc2)c(C#N)c1-c1ccc(O)cc1 | -4.5 | -2.5 | -1.1
N#Cc1c(-c2ccccc2)cc(=O)n2c1[nH]c1ccccc12 | 3.7 | nt | 1.2
CCOC(=O)c1ccc(NC(=O)CSc2nnc(CNC(=O)c3ccc(S(=O)(=O)N4CCCC4)cc3)n2-c2ccccc2OC)cc1 | -4.9 | -3.4 | -1.7
COc1ccc(/C=C/C(=O)c2cc(O)ccc2O)cc1 | -6.3 | 52.7* | 2.3
COc1ccc([N+](=O)[O-])cc1NC(=O)C1CCCC1 | -0.9 | -0.8 | -9.9
CCC1(O)CC(OC2CC(N(C)C)C(OC3CC(O)C(OC4CCC(=O)C(C)O4)C(C)O3)C(C)O2)c2c(cc3c(c2O)C(=O)c2c(O)cccc2C3=O)C1C(=O)OC (centres undefined) | -9.7 | nt | 79.2*
CN(CCCNC(=O)c1ccc2nc(-c3ccccc3)c(-c3ccccc3)nc2c1)c1ccccc1 | -7.6 | nt | -3.4
N#Cc1ccc(CN2CCN(C(=O)Nc3ccc(Cl)cc3)CC2)cc1 | -1.5 | nt | -10.8
Oc1ccc(CN2CCN(c3ccccc3F)CC2)c2ccccc12 | nt | nt | -10.0
Cc1nc(C)c(C(=O)N2C[C@H](N)C[C@H]2C(=O)NC(C)C)s1 | -3.9 | nt | 5.8
COc1ccc(NC(=O)c2ccc(NC(C)C)nc2)cn1 | 6.2 | -4.8 | -4.2
CN(C)c1ccc(C(CNC(=O)Nc2cccs2)N2CCCC2)cc1 (centres undefined) | 5.1 | -8.8 | -6.1
COC(=O)C1=C(C)NC(=O)NC1c1ccccc1[N+](=O)[O-] (centres undefined) | -0.8 | -1.8 | -1.1
CCc1cccc2c(C(CC(=O)N3CCN(C(C)=O)CC3)c3cccc(C(F)(F)F)c3)c[nH]c12 (centres undefined) | -0.6 | -7.8 | -6.2
COCc1cc(C)nc(N/N=C\c2cc(I)c(OC)c(OC)c2)c1C#N | -1.9 | -4.6 | -2.9
CC1N(C)c2ccc(C=Cc3cc[n+](C)cc3)cc2C1(C)C (centres undefined) | 66.7* | nt | -16.3
O=C1NCCN2CCN(C(=O)Cn3cccc3)CC12 (centres undefined) | 1.7 | nt | 4.0
SMILES | NPYLR7 ag | mcGAS inh | hcGAS inh
O=C1CNc2c(c(=O)oc3ccccc23)N1 | 2.1 | nt | 52.2*
Cc1csc(N2C(=N)SCC2=O)n1 | 8.2 | 4.8 | 42.2*
COc1ccc(C(=O)N(CCN2CCOCC2)CC(=O)N(Cc2ccc3c(c2)OCO3)Cc2ccc(C)o2)c(OC)c1 | 2.6 | -5.3 | -2.3
CN1CC[C@@H](NC(=O)c2cnn3c2CCCC3)[C@@H](Cc2ccccc2)C1 | -4.1 | nt | 0.8
O=c1oc2c(CN3CCN(CCO)CC3)c(O)ccc2cc1-c1nc2ccccc2s1 | 65.6* | nt | -5.4
CN(C)CC(C)(C)CNC(=O)C1CCCN1c1cc(Nc2cccc(Br)c2)ncn1 (centres undefined) | -0.7 | -3.1 | -3.8
Cc1cc(C=C2Sc3ccccc3N2C)cc(C)[n+]1N1CCN(C)CC1 | 46.8 | nt | 8.5
COc1cc(CSc2nnc(NC(=O)C3CCC3)s2)cc(OC)c1 | 35.2 | 83.4* | -6.1
Brc1cc2c(cc1CSc1nnnn1C1CC1)OCCO2 | 6.5 | nt | -2.6
